{
  "source": "PubChem BioAssay",
  "note": "Inconclusive results are not listed. The source made the active and inactive calls.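 The calls were made as follows: active = cell viability at or below a set limit in both duplicate runs, the limit being the all-compound median minus 4 SD (cut at about 23% in these data, passing the limit was not always enough); inconclusive = no clear call, values can overlap the other calls; inactive = the rest.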",
  "data": [
    {"assay": "viability of HCT116 without oncogenic beta-catenin – human colon tumor cells, pilot screen (AID 823);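 also: 0% = wells killed by 20 µM Hyamine and 100% = untreated DMSO cell wells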", "conditions": "HCT116 beta-catenin knockout viability, CellTiter-Glo, 60 h; at 10 µM; stronger effect = lower value", "values": [
      {"smiles": "CN(C)Cc1c(O)ccc2occ(C(O)c3ccccc3)c12", "note": "(configuration not stated)", "viability": "77.2% (inactive)"},
      {"smiles": "COc1ccc(N2CCN(C3CC(=O)N(C)C3=O)CC2)cc1", "note": "(configuration not stated)", "viability": "103% (inactive)"},
      {"smiles": "CC1CCN(c2nc(-c3ccncc3)nc3ccccc23)CC1", "viability": "40.4% (inactive)"},
      {"smiles": "Clc1ccccc1OCCN1CCCCC1", "viability": "85.5% (inactive)"},
      {"smiles": "CCOC(=O)C1=C(C)NC(C)=C(C(=O)OCC)C1C(=O)O", "viability": "93.5% (inactive)"},
      {"smiles": "CC(=O)Nn1cc2c(=O)n(C)c(=O)n(C)c2c1", "viability": "98.3% (inactive)"},
      {"smiles": "CCc1nnc(NC(=O)CCN2C(=O)CCC2=O)s1", "viability": "97.3% (inactive)"},
      {"smiles": "C/C(NCCN1CCOCC1)=C(\\C#N)C(N)=O", "viability": "105% (inactive)"},
      {"smiles": "COc1ccc(CCNC(=O)CCn2c(=O)oc3ccccc32)cc1OC", "viability": "105% (inactive)"},
      {"smiles": "Cc1ccc(-c2nc(CS(=O)(=O)CC(=O)N3CCc4ccccc4C3)c(C)o2)cc1", "viability": "67.4% (inactive)"},
      {"smiles": "Cc1ccc(-c2nn3c(C)nnc3s2)cc1NC(=O)c1ccc(OC(C)C)cc1", "viability": "79.4% (inactive)"},
      {"smiles": "COc1ccc(C(=O)Nc2nncs2)cc1S(=O)(=O)N1CC(c2ccccc2)CC1=O", "note": "(configuration not stated)", "viability": "101% (inactive)"},
      {"smiles": "CC(C)CC(NS(=O)(=O)c1ccc2c(c1)oc(=O)n2C)C(=O)NC1CCCc2ccccc21", "note": "(configuration not stated)", "viability": "76.8% (inactive)"},
      {"smiles": "O=C(NCc1cccs1)C1CCN(S(=O)(=O)c2cccc3cccnc23)CC1", "viability": "93% (inactive)"},
      {"smiles": "Cc1sc2ncnc(NCc3ccco3)c2c1C", "viability": "55.6% (inactive)"},
      {"smiles": "CC(=O)Oc1cccc(N2C(=O)C3C(C2=O)C2C=CC3C23CC3)c1", "note": "(configuration not stated)", "viability": "96.9% (inactive)"},
      {"smiles": "Cc1cc(N2C(=O)C3CC=CCC3C2=O)cc(C)c1Br", "note": "(configuration not stated)", "viability": "95.5% (inactive)"}
    ]}
  ]
}
